In the library only some 4.7% were active in any assay of this set; here they are far more common.
TRHR agonist = agonists of human TRH receptor | activation, % at 2 µM | P34981 | hit rate 0.18% among 360,000 | TRHR cells, calcium flux fluo-8, FDSS agonist mode; also: 0% is about no effect
Target sequence (P34981 whole entry, looked up): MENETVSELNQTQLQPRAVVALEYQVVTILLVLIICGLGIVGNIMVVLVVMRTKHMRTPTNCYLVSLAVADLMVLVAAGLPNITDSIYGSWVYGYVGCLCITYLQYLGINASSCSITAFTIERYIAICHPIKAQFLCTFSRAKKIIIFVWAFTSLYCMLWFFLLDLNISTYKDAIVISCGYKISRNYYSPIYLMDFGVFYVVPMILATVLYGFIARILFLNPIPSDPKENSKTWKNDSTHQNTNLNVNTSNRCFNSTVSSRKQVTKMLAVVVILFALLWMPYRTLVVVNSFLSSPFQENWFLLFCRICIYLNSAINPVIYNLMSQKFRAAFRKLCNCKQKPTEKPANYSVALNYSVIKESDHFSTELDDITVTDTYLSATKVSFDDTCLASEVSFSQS
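Agonist-mode FDSS calcium read (Ex 480/Em 530, 1 s cycles) in 1536-well TRHR cells with fluo-8 dye, after 10-cycle baseline and 23 nL compound addition; TRH at EC20 (10 nM final) added afterwards for the enhancer phase.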
D1 agonist = agonists of human D1 dopamine receptor; P21728; HEK293 T-REx D1 cells, calcium flux, agonist mode; activation, % at 2 µM; hit rate 1% among 360,000; AID 504660; also: 0% is about no effect
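Inducible HEK293 T-REx D1 cells, force-coupled to calcium signalling, were plated at 4000 cells/well with tetracycline and held overnight at 30 C. After no-wash calcium dye loading, compound-evoked calcium rise over 180 s flagged agonists.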
D1 PAM = potentiators of human D1 dopamine receptor; AID 504651; hit rate 0.036% among 360,000; P21728; HEK293 TREx D1 cells, calcium flux, dopamine EC20 potentiation; potentiation, % at 10 µM; in the data active = potentiation above about 30%; also: 0% is about no effect
TRHR enhancer = TRH receptor (human) allosteric enhancement; TRHR cells, fluo-8 calcium fluorescence, EC20 TRH enhancement; enhancement, % at 2 µM; hit rate 0.66% among 360,000; AID 493056; in the data active = enhancement above about 30%; also: 0% is about no effect
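TRHR-expressing cells loaded with fluo-8 calcium dye were read kinetically (ex 480/em 530) during compound addition, then stimulated with an EC20 of TRH (10 nM final). Enhancement of the Gq-mediated intracellular calcium response was scored.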
D1 antag = antagonists of human D1 dopamine receptor | P21728 | HEK293 TREx D1 cells, calcium flux, dopamine EC80; active compounds read low | activity change, negative = inhibition, % at 10 µM | hit rate 3.2% among 360,000 | AID 504652; in the data active = activity change below about -30%; also: % is scaled to controls: 0 for no effect and ±100 for the full control effect
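Tetracycline-induced HEK293 T-REx cells with force-coupled D1 receptor were loaded with a no-wash calcium dye. Compound was added after a 10 s baseline and read kinetically for 180 s; EC80 dopamine was then added and calcium flux followed another 180 s.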
Starred values were filed as active, the others as inactive; . = not tested or not shown. Rule as the data show it, unless noted: active = activation above about 30%; inactive = the rest.

SMILES	TRHR agonist	D1 agonist	D1 PAM	TRHR enhancer	D1 antag
Cc1cccc2sc(N(Cc3cccnc3)C(=O)Cc3ccccc3)nc12	1	10	0	-1	.
COC(=O)c1ccc(OC(=O)CS(=O)c2ccccc2[N+](=O)[O-])cc1 (stereo not given)	0	1	0	4	-1
COCCNC(=O)C1CCN(S(=O)(=O)c2ccc3c(c2)CCCN3C(C)=O)CC1	1	1	-3	-4	19
CCCCOc1ccccc1Cn1c(=O)oc2ccccc21	0	3	1	-3	4
COc1ccccc1NC(=O)c1ccc2oc(=O)c(S(=O)(=O)c3ccccc3)cc2c1	0	-1	-2	-5	-56*
CC(C)Cn1cnc2sc3c(c2c1=N)CCCC3	1	7	-4	-3	4
CN(CC(=O)Nc1ccccc1Cl)S(=O)(=O)c1ccc(C(=O)N2CCOCC2)s1	0	1	1	1	14
Cc1ccc(CNC(=O)c2nc(SCc3ccc(C)cc3)ncc2Cl)cc1	5	13	6	-3	-2
O=C(Oc1ccccc1)c1cccc(COC(=O)c2cnccn2)c1	0	15	-6	-9	-59*
COc1ccc(OCC(=O)Nc2ccc3c(c2)nc(CCn2ccccc2=O)n3C)cc1	0	3	-7	-7	-25
COc1ccc(CCNC(=O)c2cc(COc3c(C)cccc3C)on2)c(OC)c1	0	10	-4	8	-3
CC(C)(Oc1ccc(Cl)cc1)C(=O)NC1CCN(Cc2ccccc2)CC1	0	8	-5	-2	-51*
Cc1cc2c3nonc3ccc2n1C	0	2	-3	-11	-34*
CCC(=O)N1c2ccc(S(=O)(=O)NCc3cccc(OC)c3)cc2CC1C (stereo not given)	-1	18	2	-4	-76*
O=S(=O)(NCCC1=CCCCC1)c1ccc(F)cc1	-1	9	-6	-3	4
Cc1cc(Cl)ccc1NC(=O)Cn1nc(C)c2c(C)n(-c3ccccc3)nc2c1=O	-1	1	-1	3	-7
CCOC(=O)c1[nH]c2ccccc2c1NC(=O)c1ccc(C)c(C)c1	0	2	1	-9	-8
COc1ccc(NC(=O)C(C)Oc2ccc(/C(C)=N\O)cc2)cc1 (stereo not given)	4	51*	-2	-4	-1
Cc1ccc(-c2csc(N3CCN(c4cc5c(cc4Cl)nc(C)n5CCN4CCCCC4)CC3)n2)cc1	0	1	-11	2	-39*
Cc1ccc(NC(=O)N(Cc2ccco2)Cc2cc3cc(C)cc(C)c3nc2Cl)cc1	-1	5	-5	16	-4
Cc1ccc(NC(=O)N2CCN(c3ccc(Cl)c(Cl)c3)CC2)cc1	0	16	-3	-2	-30*
Cc1c2cnn(CC(=O)NC(C)C)c(=O)c2c(C)n1Cc1ccccc1Cl	0	2	-2	-3	-31*
Cc1cccn2c(=O)c(/C=C(\C#N)S(=O)(=O)c3ccccc3)c(N3CCC(C(N)=O)CC3)nc12	0	-1	7	-8	-6
COc1ccc(C(=O)Nc2c(N)nc(SCC(=O)c3ccccc3)[nH]c2=O)cc1	-1	1	-2	-1	-5
O=C(c1cc(-c2ccccc2Cl)nc2ccccc12)N1CCC1	-1	2	1	5	36
SMILES	TRHR agonist	D1 agonist	D1 PAM	TRHR enhancer	D1 antag
Cc1onc(-c2ccccc2Cl)c1C(=O)NNC(=O)c1ccc(F)cc1	0	0	3	0	-16
Cc1ccc(-n2ncc(C(=O)NCCCN3CCCCC3)c2C2CCN(C(=O)OC(C)(C)C)CC2)c(C)c1	1	5	5	-13	12
Cc1ccccc1CC1(CO)CCCN(Cc2ccn[nH]2)C1 (stereo not given)	0	1	-4	-5	-17
COc1ccccc1-c1cc(C(=O)N2CCc3ccccc3C2)c2ccccc2n1	-1	4	-6	-17	-86*
COC(=O)c1cc2c(C)c(C)c3ccccn3c-2c1C(=O)OC	4	8	-3	3	-5
C/C(=N\Nc1ccc([N+](=O)[O-])cc1)c1ccc(C#N)cc1	1	4	-1	-8	-6
CN(C)CCCN1c2ccccc2CCc2ccc(Cl)cc21	4	36*	-3	3	-96*
CSc1nsc(NC(=O)OCc2ccc(Cl)cc2)n1	1	26	-6	0	-36*
Cc1ccc(OCc2cc(C(=O)NC(C)Cc3cnccn3)no2)cc1C (stereo not given)	0	3	5	0	-40*
COc1ccc(-c2cc(C(F)F)n3ncc(C(=O)Nc4c(C)n(C)n(-c5ccccc5)c4=O)c3n2)cc1	-2	3	-3	-3	-13
Cc1oc(-c2ccc(Cl)cc2)nc1CN1CCC(C(=O)NCCCN2CCCC2=O)CC1	0	2	-5	-3	3
NC1=NC(=Nc2ccc(Cl)cc2)c2ccccc21	0	1	-14	-4	-41*
CNc1nc(NCc2ccccc2)c2ccccc2n1	2	34*	-8	-14	-37*
CCCOc1ccc(C(=O)NNC(=S)NC(=O)c2cccs2)cc1	13	104*	11	-2	-26
CC1=C(C(=O)N2CCc3ccccc32)C2(CCC(C)CC2)OC1=O (stereo not given)	-1	2	-8	-4	-78*
COc1cccc(C2C3=C(N=c4s/c(=C\c5ccccc5O)c(=O)n42)c2ccccc2CC3)c1OC (stereo not given)	1	2	-4	-11	-4
CC(C)N(C)Cc1cn(C)nc1-c1ccc(Oc2ccccc2)cc1	0	2	-3	36*	5
COc1ccccc1N1CCN(C(=O)Cn2ncc3ccsc3c2=O)CC1	-1	4	-2	15	-10
CN(C)c1ccc(/C=C(/NC(=O)c2ccccc2)C(=O)NCCCn2ccnc2)cc1	6	34*	-1	0	-15
CCOc1cccc(C(=O)Nc2ccncc2)c1	0	7	-5	5	-32*
COCCN(C(=O)CSc1nc2ccc(OC)cc2[nH]1)c1c(N)n(Cc2ccccc2)c(=O)[nH]c1=O	0	0	-7	2	-13
Cc1ccc(C(C)NC(=O)/C(C#N)=C\c2c(C)[nH]c3ccccc23)cc1 (stereo not given)	0	48*	11	7	-1
Cc1ccc(NC(=O)C2CCN(S(=O)(=O)c3c(C)noc3/C=C/c3ccco3)CC2)cc1C	1	3	3	2	-2
CCOc1ccc(NS(=O)(=O)c2c(C)nc3sccn3c2=O)cc1	1	7	-10	-6	-34*

Compound activity (PubChem)
